# These entries were drawn from the full list.
# aSyn 5UTR act – Activators via SNCA 5'UTR binding, MLPCN; AID 1814; activity score, % (tested at 7.5 µM), hits read low; alpha-synuclein 5'UTR reporter, activators screen; 300,000 compounds, 7.1% hits; in the data active = activity score below about -60%
# Hits are given with their value; i = inactive.
SMILES,aSyn 5UTR act
O=C(CN(c1ccc(Cl)cc1)S(=O)(=O)c1ccc(Cl)c([N+](=O)[O-])c1)NCCc1ccccc1,i
CN(C)/C=C(\C#N)C(=O)N/N=C/c1ccccc1,-69
CC(=O)c1ccc(-c2ccc(C(=O)N3CCCc4ccccc43)o2)cc1,-66
CC(=O)c1ccc(OC(C)c2nc3ccccc3s2)cc1 (centres undefined),-89
CCN1C/C(=C/c2ccc(OC)c(O)c2)C(=O)/C(=C/c2ccc(OC)c(O)c2)C1,i
CCOc1ccc(NC(=O)c2cc(OC)nc3ccccc23)cc1,i
COc1cccc(-c2nnn(CC(=O)N3CCCCC3)n2)c1,-73.7
COc1ccc(-n2cnc3cc(N)ccc32)cc1,-75
CCOc1ncccc1C(=O)OCC(=O)c1cc(C)n(Cc2ccco2)c1C,-115
Cc1ccc(N2C(=O)c3ccccc3NC2(C(=O)O)c2ccccc2)cc1Cl (centres undefined),-68
CCCCc1ccc(NC(=O)C2CCCO2)cc1 (centres undefined),-97
Cc1cc(SCC(=O)c2cccs2)nc2ccccc12,-81
N#CCSc1ccc(-c2nc3ccccc3[nH]2)cn1,-239
O=C(Nc1ccccc1)C1=C[C@H](c2ccccc2)C[C@H](OCCCCO)O1,-146.5
Cc1ccc(-c2nc3ccc(Cl)cc3n2OC(C)C(=O)O)cc1 (centres undefined),-127
O=C(N/N=C\c1ccc(Cl)s1)c1cccs1,-67.2
COc1ccc(-c2nc(NC(=O)CSc3nnc(C)s3)ns2)cc1,-70
Cc1csc(NC(=O)c2cc3c(s2)-c2ccccc2OC3)n1,-211
CC1=NN(C(N)=S)C(=O)C1N=Nc1ccc(Cl)cc1Cl (centres undefined),-183.8
COc1cccc(/C=N/Nc2nccnc2Cl)c1O,i
CC(=Nc1cccc(O)c1)c1sc2ccccc2c1O,-235.5
O=C(Nc1ccccc1N1CCCCC1)c1ccc(-c2ccc(Cl)cc2)o1,i
O=[N+]([O-])c1nn(-c2ccc3c(c2)OCCO3)n(O)c1=NC1CCCCCC1,-91
COc1ccc(NC(=O)c2sc(SC)nc2N)cc1,-197
Cc1ccccc1OCCC(=O)Nc1ccc2c(C)cc(=O)oc2c1,-64
SMILES,aSyn 5UTR act
O=C(Nc1ccc(Cl)cn1)c1cc2c(s1)-c1ccccc1OC2,-111.5
O=S(=O)(c1ccccc1)N1CCN(c2nc3ccccc3s2)CC1,-82.5
CN1CCN(c2ccc(NC(=O)CSc3ccccc3)cc2F)CC1,-107.2
CCCCC(=O)Nc1cccc(-c2cn3ccccc3n2)c1,-78
CCc1ccc2nc3sc(C(=O)O)cc3cc2c1,-81
COc1ccc(NC2=C3CC(C)CC=C3N(c3ccc(OC)cc3)C2=O)cc1 (centres undefined),-84
CCCCCCc1cc2cc(C(=O)Nc3ccccc3)c(=O)oc2cc1O,i
Nc1c(-c2ccccc2)cnn1-c1cccc([N+](=O)[O-])c1,-92
Cc1ccccc1Nc1nc(-c2sc(NC(=O)c3cccc(Cl)c3)nc2C)cs1,-145.5
O=[N+]([O-])c1ccc(Cc2nnc(-c3ccc(F)cc3)o2)cc1,-86.4
COc1nc(C)nc2c1sc1nc3c(cc12)COC(C)(C)C3,-145.0
CCn1c(C)nc2cc(C(=O)NNC(=S)Nc3ccccc3)ccc21,-164
COc1ccc(COc2ccsc2C(=O)Nc2ccc(Cl)c(Cl)c2)cc1,-68
Cn1ncc(SCc2ccccc2)c(Cl)c1=O,-64
O=C(CSc1nnc(-c2ccccn2)o1)Nc1ccccc1C(F)(F)F,-104
c1ccc(N2CCN(c3ccccc3)C2c2cccs2)cc1,-108
Cc1cccc(OCCn2c(=O)oc3ccc(C)cc32)c1,-110.4
COc1ccc(C(=O)Nc2ccc3c4c(cccc24)CC3)cc1,-84.0
O=C(COc1ccccc1Br)NCc1ccccn1,-71
Cc1cc(C(=O)N/N=C/c2cc(Br)ccc2OC(=O)c2ccccc2Cl)n[nH]1,i
Cc1ccc(NC(=O)c2noc3c2CCC3)cc1C,-75
COc1ccc(C(=O)COC(=O)c2cc(=O)[nH]c3ccccc23)c(OC)c1,-131
COc1cccc(C(=O)Nc2ccc3c(c2)C(=O)c2ccccc2C3=O)c1,-164
N#C/C(=N\Nc1ccccc1F)C(=N)N1CCCCC1,-158
Cc1ccc(N/C=C2\C(=O)C3(C)CCC2C3(C)C)cc1C (centres undefined),-63
SMILES,aSyn 5UTR act
O=C(COc1ccccc1-c1ccccc1)NNC(=O)NC1CCCCC1,-83.1
COc1ccccc1N=c1oc2cc(O)ccc2cc1C(N)=O,-74
Nc1cc(N)nc(SCCOc2ccccc2F)n1,-81.3
O=C(/C=C/c1ccc(O)cc1)c1ccccc1,-118
CN(/N=C/C=C/c1ccccc1)c1cc(=O)n(C)c(=O)[nH]1,-64.7
Cc1ccc(SCC(=O)c2c(C)nc3ccccn23)cc1,-85
CC(=O)Nc1ccc(-c2nc3cc(Cl)ccc3o2)cc1,-73
Cc1ccc(NC(=O)C2C3/C=C\CCCCC32)cc1 (centres undefined),-83
Cc1cc(N2CCCC2)ccc1/C=C1\NC(=S)N(C)C1=O,-261
O=C(NCCC1=CCCCC1)Nc1ccc2nsnc2c1,-110.0
CCC(C)(C)C1CCC(=NNC(=S)Nc2ccccc2)CC1 (centres undefined),-124.3
O=C(NCc1ccco1)c1cc(-c2cccc(Cl)c2)on1,-92
CCN1CCN(c2c(Cl)cccc2NC(=O)c2ccc([N+](=O)[O-])o2)CC1,i
COc1ccc(C(=O)Nc2cc3c(oc2=O)CCCC3=O)cc1,-68.6
COc1cc(C2c3cc4c(cc3C(OC3OC5COC(c6cccs6)OC5C(O)C3O)C3COC(=O)C23)OCO4)cc(OC)c1O (centres undefined),i
COc1ccc(OCc2cc(C(=O)N(C)Cc3cc(C)no3)no2)c(Cl)c1,-182
CN(C)c1ccc(/C=C/C=C2/SC(=S)N(c3ccccc3)C2=O)cc1,-76
CN1CCc2c(sc3c2C(=O)NC(c2cccc(OC(=O)c4cccs4)c2)N3)C1 (centres undefined),-108.0
COC(=O)c1ccc(-c2nc3ccc(C)cc3o2)cc1,-77.4
Cc1cccc(CSc2cccc3cccnc23)c1,-103
c1ccc2c(CCNc3ncnc4nc[nH]c34)cccc2c1,-92
CSc1nc(-c2ccc(Cl)cc2)nn1C(=O)c1ccccc1,-134
COc1ccccc1N1CCN(C(=O)c2ccc(Cl)c(S(=O)(=O)NCc3ccco3)c2)CC1,-124
Cc1ccc(Nc2ccc(C(=O)O)cc2N)cc1,-107
Cc1c(C(=O)N(CCO)Cc2ccccc2)oc2c(F)cccc12,-112
SMILES,aSyn 5UTR act
O=C(COc1ccccc1[N+](=O)[O-])N/N=C/C=C/c1ccco1,-73
O=c1c2cnn(-c3ccccc3)c2ncn1CCc1ccccc1,-113.7
CC(C)CCn1cnc2c(cnn2-c2ccc(F)cc2)c1=O,-83
CCOc1ccc(/C=C/C(=O)c2c(O)cc(C)oc2=O)cc1,-181.9
NC(=O)c1cc(Cc2ccccc2)sc1NC(=O)c1ccco1,-215
O=c1[nH]c(N/N=C\c2ccc3c(c2)OCO3)nc2ccccc12,-161
NC1=NC2=C(CCCC2)C2(CCCCC2)S1,i
Cc1cc(C(=O)N/N=C/C(Cl)=C/c2ccccc2)c(C)o1,-67.3
Cc1ccc(-c2nc3ccc(NS(=O)(=O)c4ccccc4)cc3[nH]2)o1,-173.6
O=C(c1cc2ccccn2n1)N1CCN(Cc2ccccc2)CC1,-113
CC1=NN(c2ccccc2)C(=O)/C1=C\C=C\c1ccccc1,-127.4
Clc1ccc(-c2cnc(Oc3ccccc3)nc2)cc1,-215.6
O=C1N=C(N2CCOCC2)S/C1=C1\C(=O)N(Cc2ccccc2)c2ccccc21,-193
CSc1cccc(NC(=O)c2cnn3ccccc23)c1,-100
O=C(NCCc1ccccc1)Nc1cccc(Cl)c1,-88

# Source: PubChem BioAssay
